# Source: PubChem (several laboratories)
# p97 inhibitor: inhibitors of human p97 ATPase, primary screen, biochemical. Transitional endoplasmic reticulum ATPase (Homo sapiens), P55072. recombinant p97 ATPase, Kinase-Glo ATP luminescence, 3 h. inhibition, % at 8 µM. hit rate 0.42% among 220,000. AID 1481, 2009; in the data active means inhibition above about 15%;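 further: 0% = DMSO vehicle and 100% = wells lacking enzyme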
# Target sequence (P55072 whole entry, looked up): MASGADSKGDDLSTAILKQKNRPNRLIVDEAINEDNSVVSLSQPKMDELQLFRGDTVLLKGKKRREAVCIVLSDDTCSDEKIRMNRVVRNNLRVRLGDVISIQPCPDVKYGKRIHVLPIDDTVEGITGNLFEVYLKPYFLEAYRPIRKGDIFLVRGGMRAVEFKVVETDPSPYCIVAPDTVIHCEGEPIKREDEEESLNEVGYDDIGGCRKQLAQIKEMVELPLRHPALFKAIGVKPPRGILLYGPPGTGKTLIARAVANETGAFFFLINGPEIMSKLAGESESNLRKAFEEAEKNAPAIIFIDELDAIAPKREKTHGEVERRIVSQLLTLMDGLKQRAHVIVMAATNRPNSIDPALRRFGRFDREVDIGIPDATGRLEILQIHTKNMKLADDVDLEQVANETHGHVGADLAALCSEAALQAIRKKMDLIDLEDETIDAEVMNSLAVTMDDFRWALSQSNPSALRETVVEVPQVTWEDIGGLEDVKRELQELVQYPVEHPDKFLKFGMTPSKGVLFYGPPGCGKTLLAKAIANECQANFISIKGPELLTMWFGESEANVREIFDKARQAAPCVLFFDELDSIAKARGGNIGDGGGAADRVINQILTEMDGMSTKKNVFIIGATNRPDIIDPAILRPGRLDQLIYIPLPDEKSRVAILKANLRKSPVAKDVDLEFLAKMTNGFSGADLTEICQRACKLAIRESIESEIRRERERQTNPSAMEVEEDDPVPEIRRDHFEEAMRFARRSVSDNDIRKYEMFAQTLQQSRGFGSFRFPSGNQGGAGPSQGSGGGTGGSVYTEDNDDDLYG
# Tb hexokinase: Trypanosoma brucei hexokinase 1 inhibitors, primary screen, biochemical, G6PDH-coupled NADH absorbance, MLSCN library. hexokinase 1 [Trypanosoma brucei]. recombinant TbHK1, G6PDH-coupled NADH A340. inhibition, % at 10 µM. hit rate 0.11% among 220,000;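 active means inhibition of 50% or more in the single-dose primary screen; inactive means inhibition below 50%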
# pCIP destab: p/CIP-EGFP fusion destabilizers, primary screen, fluorescence, F442A cells | Q05BA5 | 16 h | decrease of EGFP signal, % at 10 µM | hit rate 0.01% among 290,000 | AID 1984, 2009;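 active means EGFP signal decrease of at least 30% at 10 µM or well 3 SD below plate mean, unless failing retest; inactive means the rest, including hits failing retest or dose response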
# HMGR II inh: inhibitors of E. faecalis class II HMGR, primary screen, biochemical, Enterococcus faecalis; HMG-CoA reductase (Enterococcus faecalis, mvaE); purified E. faecalis HMGR, NADPH absorbance 340 nm kinetic; inhibition, % at 10 µM; hit rate 0.41% among 190,000; AID 1066, 2008;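 active means inhibition above a set limit, the median over all tested compounds plus 3 SD, cut at about 9.5% in these data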;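 further: enzyme runs in reverse so mevalonate oxidation gives rising NADPH absorbance; 0% = complete reaction with DMSO and 100% = background rate lacking mevalonate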
# Furin inh: human furin inhibitors, primary screen, biochemical, fluorescence intensity | purified furin, fluorogenic substrate cleavage | hit rate 0.061% among 220,000 | inhibition, % at 20 µM or 30 µM | P09958; in the data active means inhibition above about 25%
# DTT redox prof: compounds producing H2O2 with reducing agent – biochemical, NIH compound library profiling, artefact control for MLSCN library redox annotation, primary screen; DTT-dependent redox cycling H2O2, phenol red/HRP absorbance; 100% = 100 µM peroxide control, 0% = buffer; activation, % at 10 µM; hit rate 0.03% among 200,000;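 active means activation of at least 50% relative to the plate's high and low controls in the primary single-dose screen; inactive means activation below 50%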;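 further: compound incubated with DTT at 0.8 mM final as the reducing agent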
# Active calls of the source: *; . = no result shown. Hits are enriched below; roughly 0.74% of the tested compounds scored in any of these assays.
SMILES,p97 inhibitor,Tb hexokinase,pCIP destab,HMGR II inh,Furin inh,DTT redox prof
Cc1cc(=O)oc2cc(OCc3ccc(C(=O)OCC(=O)Nc4ccc(N(C)C)cc4)cc3)ccc12,1,-12,0,4,-30,-2
O=C(O)C1Nc2c(O)cccc2C2C=CCC12 (stereo not drawn),23*,6,5,8,-14,1
COc1ccc(N2CC(C(=O)N/N=C/c3ccc([N+](=O)[O-])cc3)CC2=O)cc1 (stereo not drawn),4,-20,26,0,-21,0
CC1CCCCN1CC(O)COc1ccc(OCC(O)CN2CCCCC2C)cc1 (stereo not drawn),.,.,6,.,.,.
Cc1nn(C)c(C)c1CN(C)C(=O)CCCC(=O)O,6,5,-4,-7,25*,2
Cc1cccc(C(=O)NN2S(=O)(=O)c3ccccc3S2(=O)=O)c1,9,2,-2,-4,-21,0
CS(=O)(=O)Nc1cccc(-c2cn3c(n2)SCC3)c1,.,.,-2,.,.,.
COc1ccc(CN2C(=O)[C@@H]3C(c4ccccc4Cl)=NO[C@@H]3C2=O)cc1,7,1,-7,11*,-15,1
Fc1ccc(NC(=S)Nc2cccc3cnccc23)cc1,6,-5,21,-5,-29,1
CSc1ccc(C2CC(=O)Nc3nc(SC)[nH]c(=O)c32)cc1 (stereo not drawn),5,2,10,22*,-30,0
CCOc1ccc(Nc2nc(NCCN3CCOCC3)nc(OC)n2)cc1,15*,-5,-3,-6,-7,0
COc1ccc(Nc2cc(Cl)nc(N)n2)cc1,5,2,3,11*,-25,-1
COc1cc(/C=C/C(=O)OCC(=O)NC(=O)NC(C)C)ccc1O,1,-48,2,.,27*,.
CC1CCN(C(=O)CN(c2ccc3c(c2)OCCO3)S(=O)(=O)c2ccccc2)CC1,.,.,-12,.,.,.
CCCCCCCCC[n+]1cccc2c3ccccc3ccc21,3,-6,4,-6,-45,-5
CCC(C)(C)C(=O)Nc1cc([N+](=O)[O-])ccc1F,1,-7,-1,12*,-15,0
Cc1cc(N=CC2=C(O)CC(C)(C)CC2=O)no1,7,-3,-4,-5,46*,0
O=C(NN1C(=O)/C(=C/C=C/c2ccccc2)SC1=S)c1ccncc1,6,-4,8,1,-13,0
CCOc1ccc(NC(=O)CC2C(=O)N(c3cccc(OC)c3)C(=O)N2CCOC)cc1 (stereo not drawn),2,-2,-12,.,-19,.
COC(=O)c1ccccc1NC(=O)CSc1nnc(CNS(=O)(=O)c2ccc(C)cc2)n1C,1,3,4,14*,-21,2
Cc1ccc(OCC(O)CN2CCC(Cc3ccccc3)CC2)c(C)c1 (stereo not drawn),.,.,-12,.,.,.
COc1cc(Cn2c(=O)oc3ccc(C)cc32)ccc1OC(C)C,1,0,2,14*,-13,1
O=S(=O)(Nc1cccnc1)c1ccc(Br)c2ccccc12,.,.,-8,.,.,.
O=C1NC(=O)/C(=C/C(=O)N2CCOCC2)S1,2,-21,0,13*,-19,0
CSCC[C@H](NC(=O)OC(C)(C)C)c1nnc(SCC(=O)Nc2c(C)cccc2C)o1,4,51*,-2,-2,-17,1
SMILES,p97 inhibitor,Tb hexokinase,pCIP destab,HMGR II inh,Furin inh,DTT redox prof
CCC1CCCCN1C(=O)CSc1nc(N)cc(N)n1 (stereo not drawn),0,7,12,0,-9,0
O=c1/c(=C\c2cc([N+](=O)[O-])cc([N+](=O)[O-])c2O)sc2nc3ccccc3n12,7,60*,9,9,-14,-1
O=C(COc1ccc(Cl)cc1)NCCN1CCCCC1,-1,-3,7,10*,-5,0
O=C(/C=C/c1ccc(F)cc1)Nc1ccc2[nH]c(=O)[nH]c2c1,9,-6,-6,.,-13,.
O=C(Cc1c[nH]c2ccccc12)N1CCc2ccccc21,9,3,1,-1,35*,3
COc1ccc(CCC(=O)N2CCCC(Nc3ccc(C)c(C)c3)C2)cc1OC (stereo not drawn),.,.,-3,.,.,.
Cc1ccc(NC(=O)COC(=O)CN2C(=O)NC(C)(C)C2=O)cc1S(=O)(=O)N1CCOCC1,4,4,-4,9.7*,-30,-1
CCCOP(=O)(OCCC)c1nc(-c2ccccc2)oc1NCc1ccccc1,-6,-8,6,17*,-6,0
Cn1c(SCc2ccc(C#N)cc2)nnc1-c1ccccc1,6,4,23,-4,-23,2
CCOC(=O)C(CC)n1cnc2c(nnn2-c2ccc(OC)cc2)c1=O (stereo not drawn),4,-2,-18,27*,-14,0
O=C(c1ccc([N+](=O)[O-])cc1)N1CCSC1c1ccccc1Cl (stereo not drawn),-1,-3,-8,11*,-19,-1
COc1cccc(CN(CC2CCCO2)S(=O)(=O)c2ccc(S(=O)(=O)N(C)C)cc2)c1 (stereo not drawn),15*,-4,-6,2,-30,0
CCCCn1c(SCC(=O)N2CCOCC2)nnc1-c1ccoc1C,-2,3,0,-4,-34,3
O=[N+]([O-])c1ccc2[nH]nc(-c3ccccc3)c2c1,-2,-13,-1,9.8*,-11,0
C1CCC(C(CC2CCCCN2)C2CCCCC2)CC1 (stereo not drawn),1,5,0,10*,-16,1
COc1cc(CC(NC(C)=O)C(=O)NC2CCN(C(=O)C3CC3)CC2)cc(OC)c1 (stereo not drawn),0,1,-14,9.6*,-15,-1
O=C(CNC(=O)c1ccc(S(=O)(=O)N2CCCC2)cc1)N/N=C/c1ccccc1,4,36,-1,4,-14,0
Cc1onc(-c2c(Cl)cccc2Cl)c1C(=O)c1ccccc1,2,-14,-5,.,-3,.
Nc1cccc(Oc2ccc3c(c2)C(=O)NC3=O)c1,.,.,2,.,.,.
NNC(=O)c1oc2nc(-c3ccc(Cl)cc3)cc(-c3ccccc3)c2c1N,.,.,-18,.,.,.
CCCCCCCCCCCCCCCC[n+]1ccc(C(N)=O)cc1,-2,64*,3,2,2,0
Cc1ccc(-c2noc(CSc3nnc(Cc4ccccc4)n3-c3ccc(Cl)cc3)n2)cc1,-8,15,0,18*,4,0
